Experimental data taken from PubChem BioAssay (Tox21).
Results filed as inconclusive are left out. Active and inactive are the calls of the source. Unless noted, calls come from the whole dose curve; as a rule, active = well fitted curve in the direction sought with a large enough effect in the repeat runs; inconclusive = weak or mixed curves; inactive = no such curve, though single readings can be large; an effect the other way counts as inactive or inconclusive.

Key:
[1] = qHTS assay to identify small molecule antagonists of the estrogen related receptor (ERR) signaling pathway from Tox21 library - cell viability counter screen (AID 1224834); note: nearly all actives have a fitted effect of over 30% in size
Outline: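 After 17.5 h of compound exposure at 37 C, ERR cells are incubated with CellTiter-Fluor for 30 min and fluorescence intensity serves as the viability measure.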

[2] = qHTS assay to identify small molecule agonists of the constitutive androstane receptor (CAR) signaling pathway - cell viability counter screen (AID 1224836); note: nearly all actives have a fitted effect of over 45% in size; note: potency is the fitted concentration of half-maximal effect
Outline: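 Compound titrations (15 concentrations) went onto HepG2-CYP2B6-hCAR cells 4 h after seeding, alongside PK11195 at a final 0.75 uM; a 23 h, 37 C/5% CO2 incubation preceded CellTiter-Fluor viability measurement.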

[3] = qHTS assay to identify small molecule antagonists of the constitutive androstane receptor (CAR) signaling pathway - cell viability counter screen (AID 1224837); note: series mostly up to about 92 µM; nearly all actives have a fitted effect of over 45% in size
Outline: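 Counter screen run in HepG2-CYP2B6-hCAR cells: 4 hr settle, compound titration (15 concentrations) with 50 nM CITCO, 23 hr at 37 C/5% CO2, CellTiter-Fluor fluorescence.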

[4] = molecular target: Nuclear receptor subfamily 1 group I member 3 (Homo sapiens) (UniProt Q14994); experiment: qHTS assay to identify small molecule antagonists of the constitutive androstane receptor (CAR) signaling pathway (AID 1224838);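 note: HepG2 cells stably expressing hCAR with CYP2B6 luciferase reporter stimulated by CITCO; nearly all actives have a fitted effect of over 40% in size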; note: potency is the fitted concentration of half-maximal effect
Outline: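 Cell line: HepG2 double-stable for hCAR and CYP2B6-2.2kb reporter. Agonist: CITCO, 50 nM final. Compounds: 15 concentrations, 24 h, 37 C. Detection: ONE-Glo luminescence.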

[5] = qHTS assay to identify small molecule antagonists of the estrogen related receptor signaling pathway with the pleiotropic PPARgamma coactivator (PGC) from Tox21 10K library - cell viability counter screen (AID 1224840; active = well fitted cell-killing curve with a large enough effect in the repeat runs, not every such curve was filed as active; note: nearly all actives have a fitted effect of over 40% in size; note: potency is the fitted concentration of half-maximal effect)
Outline: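 Following seeding of 2,000 PGC/ERR cells/well and 6 hours' incubation, test compounds were delivered in DMSO. The plates then sat 17.5 hours at 37 C before a fluorogenic live-cell protease reagent (CellTiter-Fluor) was read after 30 min.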

[6] = qHTS assay to identify small molecule agonists of the estrogen related receptor signaling pathway with the pleiotropic PPARgamma coactivator (PGC) from Tox21 10K library (AID 1224842); note: nearly all actives have a fitted effect of over 15% in size
Outline: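 PGC/ERR reporter cells (NTP line) were seeded 2,000 per well, rested 6 h at 37 C/5% CO2, then pin-dosed with compounds in DMSO for 18 h at 37 C; luciferase read by One-Glo luminescence after 30 min at room temperature.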

[7] = molecular target: Thyrotropin receptor (Homo sapiens) (UniProt P16473); experiment: qHTS assay to identify small molecule agonists of the thyroid stimulating hormone receptor (TSHR) signaling pathway (AID 1224843; calls by dose curve; note: nearly all actives have a fitted effect of over 45% in size)
Outline: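 Cell line HEK293 with TSHR; density 800/well. Exposure 30 min RT. Readout HTRF cAMP (cAMP-d2/anti-cAMP-cryptate), 1 h RT before reading.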

[8] = qHTS assay to identify small molecule agonists of the hypoxia (HIF-1) signaling pathway - cell viability counter screen (AID 1224844; calls by dose curve; note: nearly all actives have a fitted effect of over 50% in size; note: potency is the fitted concentration of half-maximal effect)
Outline: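 Cells (HRE-bla ME-180, 2,000 per well) sat 5 hrs at 37C, got compound for 17 hrs, were read for CCF4-AM FRET, and were finally lysed with CellTiter-Glo for a 30 min room-temperature luminescence read.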

[9] = qHTS assay to identify small molecule agonists of H2AX (AID 1224845; active = well fitted activation curve with a large enough effect in the signal ratio in the repeat runs, not every such curve was filed as active; the % refers to the signal ratio)
Outline: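 Wild-type CHO-K1 cells plated overnight, then exposed 3 hr at 37C to compounds at 15 concentrations (0.76% DMSO). Lysed, then HTRF anti-pH2AX(S139)-cryptate/anti-H2AX-d2 detection after 24 hr at room temperature; emissions 665 and 620 nm.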

[10] = qHTS assay to identify small molecule agonists of the hypoxia (HIF-1) signaling pathway (AID 1224846; active = well fitted activation curve with a large enough effect in the signal ratio in the repeat runs, not every such curve was filed as active; the % refers to the signal ratio)
Outline: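 A low-serum medium (0.5% dialyzed FBS) holding 2,000 HRE-bla ME-180 cells per well is preincubated for 5 hrs, dosed with compounds by pintool, and kept a further 17 hrs at 37C, 5% CO2 before CCF4-AM FRET detection of beta-lactamase.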

[11] = qHTS assay to identify small molecule agonists of H2AX - cell viability counter screen (AID 1224847; calls by dose curve; note: nearly all actives have a fitted effect of over 30% in size; note: potency is the fitted concentration of half-maximal effect)
Outline: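 Read-out: CellTiter-Glo luminescence, 30 min RT. Cells: wild-type CHO-K1, 1000/well, 10% FBS, plated overnight at 37C. Treatment: 15 concentrations, 3 hr, 37C, 0.76% DMSO.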

[12] = molecular target: Luciferin 4-monooxygenase (Photinus pyralis) (UniProt P08659); experiment: qHTS assay to identify small molecule inhibitors of firefly luciferase (AID 1224835); note: nearly all actives have a fitted effect of over 25% in size; note: potency is the fitted concentration of half-maximal effect
Outline: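 Quantitative HTS format; KM concentrations of both substrates. Purified P. pyralis FLuc activity quantified from luminescence images.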

[13] = molecular target: Nuclear receptor subfamily 1 group I member 3 (Homo sapiens) (UniProt Q14994); experiment: qHTS assay to identify small molecule agonists of the constitutive androstane receptor (CAR) signaling pathway (AID 1224839); note: nearly all actives have a fitted effect of over 15% in size; note: potency is the fitted concentration of half-maximal effect;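 for activation: HepG2 cells stably carrying human CAR and a CYP2B6 luciferase reporter; series mostly up to about 92 µM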
Outline: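 In this screen, CAR-driven CYP2B6 promoter activity is measured by luminescence in HepG2-CYP2B6-hCAR cells after 24 h with test compounds and 0.75 uM PK11195 (final concentration).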

[14] = qHTS assay to identify small molecule antagonists of the estrogen related receptor signaling pathway with the pleiotropic PPARgamma coactivator (PGC) from Tox21 10K library (AID 1224841; call rule not given here; note: actives are mostly falling curves and most rising ones were filed inactive; nearly all actives have a fitted effect of over 50% in size; note: potency is the fitted concentration of half-maximal effect)
Outline: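 qHTS antagonist format: PGC/ERR cells, 2k/well, compound in DMSO by pin transfer after 6 h attachment, 18 h treatment at 37 C, One-Glo luminescence read at 30 min.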

[15] = qHTS assay to identify small molecule antagonists of the estrogen related receptor (ERR) signaling pathway from Tox21 library (AID 1224848); note: potency is the fitted concentration of half-maximal effect; nearly all actives have a fitted effect of over 50% in size
Outline: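 Screening used an ERR reporter line supplied by NTP, exposed for 18 h at 37 C to library compounds delivered in DMSO. Signal was luciferase luminescence developed with ONE-Glo at room temperature for 30 min.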

Measured: Potency

Chain of Thyrotropin receptor (Homo sapiens) (P16473 whole entry, looked up): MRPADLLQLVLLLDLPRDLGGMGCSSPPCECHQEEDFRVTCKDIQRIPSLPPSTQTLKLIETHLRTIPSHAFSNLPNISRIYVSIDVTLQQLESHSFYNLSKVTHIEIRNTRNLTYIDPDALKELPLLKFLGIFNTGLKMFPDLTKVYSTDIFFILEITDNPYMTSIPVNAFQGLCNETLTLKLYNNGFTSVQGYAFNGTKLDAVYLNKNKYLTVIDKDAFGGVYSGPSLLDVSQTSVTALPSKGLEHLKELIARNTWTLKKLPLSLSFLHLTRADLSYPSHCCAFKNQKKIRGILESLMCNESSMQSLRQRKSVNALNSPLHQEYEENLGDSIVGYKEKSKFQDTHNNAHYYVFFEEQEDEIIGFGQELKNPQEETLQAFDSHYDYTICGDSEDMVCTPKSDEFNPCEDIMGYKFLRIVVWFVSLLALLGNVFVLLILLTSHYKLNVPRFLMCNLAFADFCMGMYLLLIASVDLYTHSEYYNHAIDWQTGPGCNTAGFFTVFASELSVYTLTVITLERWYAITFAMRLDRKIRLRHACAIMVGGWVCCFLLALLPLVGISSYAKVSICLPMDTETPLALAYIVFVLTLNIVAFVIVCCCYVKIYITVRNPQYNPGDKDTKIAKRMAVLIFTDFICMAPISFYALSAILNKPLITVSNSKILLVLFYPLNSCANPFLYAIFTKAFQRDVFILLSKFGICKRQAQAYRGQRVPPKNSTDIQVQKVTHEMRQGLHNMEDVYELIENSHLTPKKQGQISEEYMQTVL
Chain of Luciferin 4-monooxygenase (Photinus pyralis) (P08659 whole entry, looked up): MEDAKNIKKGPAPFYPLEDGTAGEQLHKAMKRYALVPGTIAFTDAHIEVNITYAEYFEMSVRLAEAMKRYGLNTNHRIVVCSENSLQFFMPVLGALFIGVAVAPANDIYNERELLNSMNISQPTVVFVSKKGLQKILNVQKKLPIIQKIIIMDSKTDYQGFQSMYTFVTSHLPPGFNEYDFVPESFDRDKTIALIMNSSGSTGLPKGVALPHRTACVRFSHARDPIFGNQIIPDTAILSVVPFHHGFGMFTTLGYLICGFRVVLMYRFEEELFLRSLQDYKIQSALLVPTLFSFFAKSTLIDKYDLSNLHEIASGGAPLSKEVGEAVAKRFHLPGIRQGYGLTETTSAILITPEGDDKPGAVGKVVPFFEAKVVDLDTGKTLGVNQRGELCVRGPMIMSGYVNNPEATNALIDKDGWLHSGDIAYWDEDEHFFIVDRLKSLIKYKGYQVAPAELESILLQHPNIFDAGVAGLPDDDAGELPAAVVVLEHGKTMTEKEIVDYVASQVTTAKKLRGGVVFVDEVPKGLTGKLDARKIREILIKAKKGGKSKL
Chain of Nuclear receptor subfamily 1 group I member 3 (Homo sapiens) (Q14994 whole entry, looked up): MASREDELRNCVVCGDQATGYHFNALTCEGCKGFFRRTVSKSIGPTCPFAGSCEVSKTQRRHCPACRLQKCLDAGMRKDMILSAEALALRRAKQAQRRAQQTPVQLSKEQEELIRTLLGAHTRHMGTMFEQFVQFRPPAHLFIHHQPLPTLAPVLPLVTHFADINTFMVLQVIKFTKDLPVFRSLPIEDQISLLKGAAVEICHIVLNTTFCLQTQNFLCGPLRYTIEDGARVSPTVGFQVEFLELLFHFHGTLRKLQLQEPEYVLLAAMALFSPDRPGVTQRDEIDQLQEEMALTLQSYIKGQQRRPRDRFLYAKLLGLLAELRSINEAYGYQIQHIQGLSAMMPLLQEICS

CCN(CC)c1ccc(C=O)c(O)c1
not listed: [12] | [13] | [14] | [15]
inactive: all other assays above

O=C(Nc1ccc([N+](=O)[O-])cc1)Nc1ccc([N+](=O)[O-])cc1 (tested in a mixture with another compound)
active: [11] 17.5 µM
inactive: [12] | [2] | [3] | [5] | [7] | [8] | [9] | [10]

CC(C)=CCC[C@H](C)CC=O
inactive: [12] | [2] | [3] | [5] | [7] | [8] | [9] | [11]

O=c1[nH]cccc1O
active: [15] 19.3 µM
not listed: [1] | [5] | [7]
inactive: all other assays above

N#CCCOCCC#N
not listed: [1] | [3] | [7] | [13] | [14] | [15]
inactive: all other assays above

Nc1ccc(Cl)c([N+](=O)[O-])c1
inactive: [12] | [2] | [3] | [8] | [9] | [10] | [11]

CCC1(C)C(=O)N(Cl)C(=O)N1Cl (stereo not given)
not listed: [1] | [14] | [15]
inactive: all other assays above

CCOC(=O)C1=NN(c2ccc(Cl)cc2Cl)C(C)(C(=O)OCC)C1 (stereo not given)
inactive: [12] | [2] | [3] | [6] | [8] | [9] | [10]
active: [11] 113 µM | [15] 48.6 µM

CCNc1nc(NC(C)(C)C)nc(OC)n1
active: [13] 30.6 µM
not listed: [1] | [6] | [14] | [15]
inactive: all other assays above

CCCCCCCC1CCC(=O)O1 (stereo not given)
inactive: [12]

CCCCCCCCCC[N+](C)(CCCCCCCCCC)CCC[Si](OC)(OC)OC
inactive: [2] | [4] | [13] | [9]
active: [12] 79.6 µM | [8] 54.9 µM | [11] 50.5 µM

O=C1OC(O)C(C(Cl)Cl)=C1Cl (stereo not given)
inactive: [12] | [2] | [3] | [7] | [11]

C=Cc1ccncc1
not listed: [2] | [12] | [15]
inactive: all other assays above

CCCCCN=C(N)N/N=C/c1c[nH]c2ccc(OC)cc12
inactive: [12] | [13] | [6]
active: [2] 21.1 µM | [4] 16.8 µM | [5] 21.1 µM | [11] 49.2 µM

CC(=O)N(C)C
inactive: [12]

O=C1Cc2ccccc2C1
inactive: [12]

CCCCCCCCCCCCCCCCCCNC(=O)OC1CCN(C(=O)OC[C@H](COC(=O)N(Cc2cccc[n+]2CC)C(=O)c2ccccc2OC)OC)CC1
inactive: [12] | [2] | [4] | [13] | [6] | [9]
active: [14] 11.9 µM | [15] 10.6 µM

CCOC(=O)[C@H](C)O
not listed: [1] | [6] | [7] | [14] | [15]
inactive: all other assays above

CCOc1nc(F)cc2nc(S(=O)(=O)Nc3c(Cl)cccc3C(=O)OC)nn12
inactive: [1] | [2] | [4] | [13] | [7] | [9] | [10] | [11]

CC/C(=C(/c1ccc(O)cc1)c1ccc(OCCN(C)C)cc1)c1ccccc1
active: [2] 40.3 µM | [4] 35.9 µM | [5] 32 µM | [11] 41.9 µM
inactive: [12] | [13] | [6]

C=CCc1cc(S(=O)(=O)c2ccc(O)c(CC=C)c2)ccc1O
active: [15] 61.1 µM
not listed: [1] | [5] | [10] | [11] | [14]
inactive: all other assays above
